An excerpt weighted towards active compounds, which were near 19% of everything screened.
TDP1 cell CPT – DT40-hTDP1 cell growth loss with CPT. Potency, µM (top dose mostly 46.2 µM), for the others: at the highest dose activity change, negative = growth inhibition, most hits filed as inhibitors. 12% of 420,000 active. chicken DT40 Tdp1-/-;hTDP1 cells + 20 nM CPT, ATP luminescence, 48 h; also: nearly all actives have a fitted effect of over 55% in size
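Chicken DT40 Tdp1-/- cells complemented with human TDP1, 400 cells/well, exposed to compounds plus 20 nM camptothecin for at least 48 h at 37 C; viability read as ATP content by CellTiter-Glo luminescence.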
KB-V1 MDR tox – KB-V1 MDR subline cytotoxicity | 3.4% of 400,000 active | AID 1347076 | KB-V1 MDR cells viability, CellTiter-Glo, 72 h | Potency, µM (highest dose often 46.1 µM), most hits filed as cytotoxic; also: nearly all actives have a fitted effect of over 60% in size
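KB-V1, DMEM (no phenol red) + 10% FBS; cpd pin-transferred, titration series; 72 h, 37 degrees C; CellTiter-Glo, luminescence. Data normalized, curve-fit.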
KB-3-1 tox – kills parental KB-3-1 adenocarcinoma cells | KB-3-1 viability, CellTiter-Glo ATP luminescence, 72 h | 1.4% of 400,000 active | Potency, µM (highest dose often 46.1 µM), most hits filed as cytotoxic; also: nearly all actives have a fitted effect of over 60% in size
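Cells are dispensed, compounds pinned in, plates held at 37 °C for 72 h, then CellTiter-Glo is added and luminescence read after 10 minutes. Cell line: parental KB-3-1 in phenol-red-free DMEM, 10% FBS.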
DT40 TDP1 no CPT – qHTS for Inhibitors of human tyrosyl-DNA phosphodiesterase 1 (TDP1): qHTS in cells in absence of CPT; 15% of 420,000 active; DT40 Tdp1-/- hTDP1 cells, no CPT, ATP luminescence, 48 h; Potency, µM (series often up to 46.2 µM), inactives show at the top dose activity change, negative = growth inhibition, usual class: inhibitors; also: nearly all actives have a fitted effect of over 55% in size
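No-CPT arm: Tdp1-/-;hTDP1 DT40 cells (400/well) plus compounds, incubated ≥48 hr at 37 °C. Readout CellTiter-Glo luminescence.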
HT1080 IDH1KD tx – kills HT-1080 cells with IDH1 knockdown. HT-1080 IDH1 knockdown viability, ATP luminescence, 48 h. Potency, µM (highest dose often 46.1 µM), for inactives: top-dose activity, negative = toxicity, most hits filed as cytotoxic. 2% of 360,000 active. AID 686971;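 also: 0% = DMSO wells and -100% = cell-free medium wells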
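Knockdown cells (IDH1KD HT-1080) received compounds 2 h after plating at 750 cells/well and were kept 48 h at 37 °C in 5% FBS RPMI. A CellTiter-Glo luminescence read gave % activity for curve fitting.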
HT1080NT lethal – kills 2HG-producing HT-1080-NT fibrosarcoma cells | HT-1080-NT fibrosarcoma viability, CellTiter-Glo ATP luminescence, 48 h | Potency, µM (titrated, usually from 46.1 µM), for the others: top-dose activity, negative = less viability, most hits filed as cytotoxic | AID 686970 | 1.6% of 360,000 active;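 also: NT is the 2HG producing partner of a matched IDH1 knockdown line; 0% = DMSO-treated cells and -100% = media-only wells without cells; nearly all actives have a fitted effect of over 55% in size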
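Luminescent CellTiter-Glo readout after 48 hours of compound exposure at 37 degrees C defined viability of HT-1080-NT cells. Activity was normalized to DMSO wells and cell-free media wells; concentration-response curves were fitted and assigned curve classes.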
The depositor's hits bear a star; i = inactive; ? = inconclusive; nt = no result shown; [ ] = remark or other dose. Calls follow the shape of the dose curve; as a rule, active = well fitted curve in the direction sought with a large enough effect; inconclusive = small, poorly fitted or top-dose-only effect, or another doubt; inactive = no such curve, though single readings can be large; an effect the other way counts as inactive or inconclusive. Unless noted, % is scaled to controls: 0 for no effect and ±100 for the full control effect; potency is read from the fitted curve at half-maximal effect.

SMILES	TDP1 cell CPT	KB-V1 MDR tox	KB-3-1 tox	DT40 TDP1 no CPT	HT1080 IDH1KD tx	HT1080NT lethal
COC(=O)/C(=C\Nc1ccc(Cl)cc1Cl)NC(=O)c1ccc(OC)cc1	3.66µM*	4.11µM*	5.8µM*	4.11µM*	1.64µM*	3.26µM*
CCOc1ccc(Cn2c(CNS(=O)(=O)c3ccc([N+](=O)[O-])cc3)nc3cccnc32)cc1	-14.7%	nt	nt	-19.4%	nt	nt
Cc1noc(C)c1S(=O)(=O)N1CCCC(C(=O)NCCc2ccc(Cl)cc2)C1 (stereo unspecified)	?	i	i	?	-2.0%	-1.0%
O=c1cc(-c2ccc3c(c2)OCO3)oc2ccccc12	-18.9%	i	i	-16.8%	12.9%	2.6%
CCCc1c(C(=O)N/N=C(\C)c2ccccc2O)nnn1-c1nonc1N	8.2µM*	i	i	8.2µM*	-13.4%	-13.3%
CCc1c(C)sc2c1CCN(C(=O)Nc1cc(C)ccc1C)C2c1ccc(OC)cc1 (stereo unspecified)	?	i	i	25.9µM*	nt	nt
COc1ccccc1-c1c(C(F)(F)F)oc2cc(OC(=O)c3cccc([N+](=O)[O-])c3C)ccc2c1=O	20.6µM*	i	?	23.1µM*	?	0.4%
O=C(COC(=O)CSc1ccc([N+](=O)[O-])cc1)NCCCc1ccccc1	14.6µM*	i	i	?	-6.7%	-5.8%
CCOc1ccc(-n2c(C)cc(/C=N/NC(=O)C(N)=O)c2C)cc1	5.4%	i	i	-18.5%	-0.3%	-17.6%
CCOc1ccc(-c2cc3c(=O)n(CC(=O)NCc4ccc(Cl)cc4)ccn3n2)cc1	-14.0%	i	i	0.2%	nt	nt
COc1ccc(-c2nnc(SCC(=O)Nc3c(C)cccc3C)nc2-c2ccc(OC)cc2)cc1	?	i	?	1.84µM*	nt	nt
O=C(CCSCCC(=O)NN=Cc1ccccc1O)NN=Cc1ccccc1O	-24.3%	nt	nt	-23.7%	-25.3%	4.3%
CCOC(=O)c1cc2c(=O)n3ccccc3nc2n(C)c1=NC(=O)c1c(-c2ccccc2Cl)noc1C	-14.4%	i	i	-2.6%	nt	nt
CC(=O)c1ccc(F)c(-c2cc(C)cc3c2OC(CNC(=O)c2ccnn2C)C3)c1 (stereo unspecified)	23.0%[9.04 µM]	nt	nt	-24.6%	nt	nt
COc1ccc(Nc2nc(N)c([N+](=O)[O-])c(NCc3ccccc3)n2)cc1	?	?	i	16.4µM*	-15.0%	-21.8%
CCOC(=O)c1c(S(=O)(=O)N2CCC(C(=O)N3CCN(c4cc(C)ccc4C)CC3)CC2)c(C)n(C)c1C	?	nt	nt	23.1µM*	nt	nt
CCOCCCn1c(=N)c(C(=O)NCc2ccc3c(c2)OCO3)cc2c(=O)n3cccc(C)c3nc21	?	i	6.51µM*	?	?	2.8%[9.24 µM]
O=C(c1cccc(Br)c1)N1CCN(S(=O)(=O)N2CCCCCC2)CC1	-18.8%	i	i	-22.9%	-4.2%	-1.6%
CCOC(=O)c1c(C)oc2ncnc(Nc3ccc(OC)cc3OC)c12	14.9%	?	i	5.4%	nt	nt
CC(C)C(=O)NC(NC(=S)Nc1cccc2cccnc12)C(Cl)(Cl)Cl (stereo unspecified)	8.2µM*	23.1µM*	i	16.4µM*	-7.7%	-8.3%
Cc1nn(CC(=O)NC2CCS(=O)(=O)C2)c(C)c1[N+](=O)[O-] (stereo unspecified)	-1.0%	i	i	2.9%	0.1%	-6.5%
Cc1cc(/C=C(\C#N)C(=O)Nc2ccc(F)cc2)c(C)n1-c1ccc(N2CCOCC2)c([N+](=O)[O-])c1	8.2µM*	i	?	11.6µM*	-15.2%	-0.6%[9.24 µM]
